Experimental data published in publication PMC4336329 (PLoS ONE, 2015).
Out of some 310,000 compounds screened, about 14,000 (4.5%) showed an effect of 50% or more. Effects have a minus sign here. The sample as a whole holds a higher share of strong results than the screen did.

Biological target: human ether-à-go-go-related gene (hERG) potassium channel (human, UniProt Q12809)
Test: primary screen, population patch clamp on CHO cells stably expressing hERG; higher = less effect of the substance
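Also: peak tail current of the secondary pulse compared with the same well before compound.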

Sequence of human ether-à-go-go-related gene (hERG) potassium channel (Q12809 whole entry, looked up): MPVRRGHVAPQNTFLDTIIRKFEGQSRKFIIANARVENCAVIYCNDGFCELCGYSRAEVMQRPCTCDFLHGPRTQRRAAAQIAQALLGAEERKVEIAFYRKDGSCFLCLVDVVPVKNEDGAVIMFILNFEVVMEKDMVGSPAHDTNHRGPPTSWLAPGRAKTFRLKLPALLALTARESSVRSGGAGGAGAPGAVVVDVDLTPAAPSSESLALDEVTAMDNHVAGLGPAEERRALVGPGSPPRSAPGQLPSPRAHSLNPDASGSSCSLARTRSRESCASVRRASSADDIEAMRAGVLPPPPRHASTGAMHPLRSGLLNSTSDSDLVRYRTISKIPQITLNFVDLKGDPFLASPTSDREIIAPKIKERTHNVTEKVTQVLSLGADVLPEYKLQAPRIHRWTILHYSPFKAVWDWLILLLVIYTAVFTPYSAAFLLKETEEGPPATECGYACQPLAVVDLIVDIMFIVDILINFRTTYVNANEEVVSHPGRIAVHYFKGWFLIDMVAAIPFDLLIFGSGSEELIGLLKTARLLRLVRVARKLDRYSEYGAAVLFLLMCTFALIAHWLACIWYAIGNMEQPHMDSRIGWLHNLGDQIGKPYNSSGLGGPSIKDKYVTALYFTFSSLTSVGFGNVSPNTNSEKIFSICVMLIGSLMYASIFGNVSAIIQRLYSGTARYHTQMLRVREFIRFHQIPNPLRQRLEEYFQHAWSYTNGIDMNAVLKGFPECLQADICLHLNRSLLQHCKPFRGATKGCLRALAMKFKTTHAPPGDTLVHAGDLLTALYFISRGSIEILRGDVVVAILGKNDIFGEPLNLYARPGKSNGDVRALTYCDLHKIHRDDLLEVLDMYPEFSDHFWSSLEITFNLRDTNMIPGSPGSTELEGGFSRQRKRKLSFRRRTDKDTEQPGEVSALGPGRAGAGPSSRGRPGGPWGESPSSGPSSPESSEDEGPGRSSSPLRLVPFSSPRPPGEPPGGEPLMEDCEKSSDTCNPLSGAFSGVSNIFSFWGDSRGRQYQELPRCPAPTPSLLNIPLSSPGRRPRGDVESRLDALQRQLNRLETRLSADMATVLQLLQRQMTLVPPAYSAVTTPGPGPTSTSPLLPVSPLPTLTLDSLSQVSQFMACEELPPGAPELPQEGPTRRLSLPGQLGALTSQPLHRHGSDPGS

SMILES	hERG current change (%, negative = inhibition) at 10uM
CCCC1=Nc2cc(C(=O)NCc3ccco3)ccc2Sc2ccccc21	1.84%
COc1ccc(NC(=O)CSc2ccc3nnc(-c4cccnc4)n3n2)cc1OC	1.17%
CCn1c(SCc2nc3ccccc3[nH]2)nnc1-c1ccc(OC)cc1	-1.72%
COc1ccccc1NC(=S)NNC(=O)c1ccccc1	-1.04%
O=C1NCCN(Cc2ccoc2)C1CC(=O)N(Cc1ccccc1)CC1CCC1 (stereo not shown)	8.87%
COc1ccc(Nc2nc(N3CCCCC3)nc(N3CCCCC3)n2)c(OC)c1	15.2%
Cc1cccc2cc(CN(Cc3ccco3)C(=O)NC3CCCCC3)c(=O)[nH]c12	-38.9%
COc1ccc(OC)c(CN2CCC(N3CCC(C(=O)NC4CC4)CC3)CC2)c1	-11.1%
CCCNC(=O)CS(=O)(=O)Cc1nc(-c2cccc(OC)c2)oc1C	-70%
COCc1c(C#N)c(NCCc2ccc(F)cc2)nc(C)c1[N+](=O)[O-]	1.39%
CCc1noc(C)c1C(=O)OCC(=O)N(CC)c1c(N)n(Cc2ccccc2)c(=O)[nH]c1=O	10.9%
CCOC(=O)N1CCC(NC(=O)c2cccc3c2C(=O)N(Cc2cccnc2)C3)CC1	-13.9%
CCN(CC(=O)NCc1ccc(Cl)cc1)C(=O)CSc1ccc(Br)cc1	-79.2%
CCOC(=O)N1CCC(N2C(=O)c3ccccc3C2Nc2ccc3c(c2)OCCO3)CC1 (stereo not shown)	-7.43%
CCOc1ccc(NC(=O)Cn2nnc(C(=O)NCc3cccs3)c2N)cc1	13.8%
O=C(COc1ccc(Cl)cc1)NCc1nnc2c3ccccc3c(-c3ccccc3)nn12	-66.9%
Cc1ccc(S(=O)(=O)N2CCN(c3ccc(C(F)(F)F)cc3[N+](=O)[O-])CC2)cc1	-30.8%
CC(OC(=O)COc1ccccc1Cc1ccccc1)C(=O)N(C)c1ccccc1 (stereo not shown)	-0.572%
O=C(NCCCN1CCCC1=O)c1nnc(Cc2c(F)cccc2Cl)o1	1.34%
Cc1ccc(NC(=O)COC(=O)c2cccc(OC(F)F)c2)cc1S(=O)(=O)N1CCCCC1	-21.1%
CSc1ccccc1C(=O)NC(C)c1ccc(-n2ccnc2)cc1 (stereo not shown)	-39.7%
CCn1ncc(CN2CCCC(CNC(=O)c3ccc(F)cc3)C2)c1C (stereo not shown)	-1.04%
Cc1sc2ncnc(NCC(c3ccco3)N(C)C)c2c1C.O=C(O)C(=O)O (stereo not shown)	-33.7%
O=C1CCN(Cc2ccccc2)CCN1[C@H](COc1ccccc1)c1ccccc1	-57.9%
CN(CCc1ccccc1)Cc1c[nH]c2ccccc12.O=C(O)C(=O)O	-56.7%
